In the library only some 1.5% were active in any assay of this set; here they are far more common.
TrxR1 substrate: qHTS Assay for Substrates of Mammalian Selenoprotein Thioredoxin Reductase 1 (TrxR1): qHTS | AID 588456, 2011 | purified TrxR1 substrate turnover, NADPH consumption readout | Potency, µM (highest dose often 114 µM), for inactives: top-dose activity change, negative = substrate turnover | Thioredoxin reductase 1, cytoplasmic (Rattus norvegicus), O89049 | actives 0.01% (n = 390,000); note: potency is the fitted concentration of half-maximal effect; nearly all actives have a fitted effect of over 50% in size
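Rat TrxR1, dispensed at 90 nM, was prereduced with 400 uM NADPH (final) for 5 min at ~22 deg C, then incubated with compound 15 min before 400 uM selenite. A first-read NADPH fluorescence drop versus no-compound background flagged substrates.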
Giardia killer: Small Molecules that selectively kill Giardia lamblia: qHTS; activity change, % at 7.66 µM, hits read low; Giardia lamblia trophozoite viability; AID 540267, 2011; actives 0.15% (n = 340,000); in the data active = activity change below about -80%; inconclusive = between about -30% and that limit;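 note: parasites exposed to compound for two days anaerobically before the ATP read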
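Luminescence from cellular ATP indicates surviving trophozoites (100 cells/well) following 48 hrs anaerobic compound treatment at 37 deg C; signal develops 15-30 min at room temperature.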
GALK inhibitor: qHTS Assay for Inhibitors of Human Galactokinase (GALK); P51570; Purified GALK, Kinase-Glo residual ATP luminescence; Potency, µM (titrated, usually from 57.5 µM), without a hit: at the highest dose activity change, negative = inhibition, hits mostly inhibitors; actives 0.007% (n = 270,000); AID 1868, 2009; note: potency is the fitted concentration of half-maximal effect
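Galactose (100 uM) and ATP (35 uM) were turned over by 5 nM GALK for 1 h at RT. Kinase-Glo Plus then converted the remaining ATP into a luminescent signal.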
PI4K2A inh: qHTS for small molecular inhibitors of PI4K2A | Phosphatidylinositol 4-kinase type 2-alpha (Homo sapiens), Q9BTU6 | purified PI4K2A, ADP-Glo luminescence, 1 h; active compounds read low | activity change, negative = inhibition, % at 76.9 µM | actives 0.13% (n = 420,000); in the data active = activity change below about -50%; inconclusive = mostly about -30% to -49%;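 note: -100% = wells without enzyme as full effect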
Target sequence (Q9BTU6 whole entry, looked up): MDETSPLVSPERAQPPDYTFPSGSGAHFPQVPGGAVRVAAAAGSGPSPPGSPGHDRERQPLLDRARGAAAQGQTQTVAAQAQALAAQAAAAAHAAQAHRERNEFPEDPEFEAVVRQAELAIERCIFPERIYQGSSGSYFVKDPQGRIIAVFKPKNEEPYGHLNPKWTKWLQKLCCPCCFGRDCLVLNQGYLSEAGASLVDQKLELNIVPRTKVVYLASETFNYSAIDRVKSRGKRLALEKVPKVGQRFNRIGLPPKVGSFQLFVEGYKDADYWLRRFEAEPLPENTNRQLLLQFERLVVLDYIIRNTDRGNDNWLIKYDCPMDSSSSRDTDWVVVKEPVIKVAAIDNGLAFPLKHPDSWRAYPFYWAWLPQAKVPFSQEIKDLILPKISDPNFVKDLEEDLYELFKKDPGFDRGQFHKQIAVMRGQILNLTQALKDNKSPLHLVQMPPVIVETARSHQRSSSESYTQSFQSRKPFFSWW
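Compounds are screened against recombinant PI4K2A using PI as substrate and ATP, the latter dispensed at 300 microM. Reactions run one hour at ambient temperature before ADP-Glo detection; full inhibition defined by wells lacking enzyme.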
Coupling enz: qHTS Assay for Inhibitors of Fructose-1,6-bisphosphate Aldolase from Giardia Lamblia: Coupling assay counterscreen. activity change, negative = inhibition, % at 58.2 µM, hits read low. coupling enzyme system counterscreen, AmpLite Red fluorescence. actives 0.67% (n = 290,000); in the data active = activity change below about -30%
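Counterscreen of the coupled detection system alone, without aldolase: glyceraldehyde-3-phosphate coupling enzymes plus AmpLite Red readout. Compounds at 57.5 uM final, 10 min RT preincubation, 20 min RT reaction, fluorescence 525/598 nm.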
TrxR1 inh: qHTS Assay for Inhibitors of Mammalian Selenoprotein Thioredoxin Reductase 1 (TrxR1): qHTS | Thioredoxin reductase 1, cytoplasmic (Rattus norvegicus), O89049 | recombinant rTrxR1, NADPH fluorescence consumption, selenite substrate | Potency, µM (top dose mostly 114 µM), without a hit: top-dose activity change, negative = inhibition, usual class: inhibitors | actives 1% (n = 390,000) | AID 588453, 2011; note: potency is the fitted concentration of half-maximal effect; nearly all actives have a fitted effect of over 65% in size
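Rat TrxR1 (90 nM in the dispensed reagent) was pre-reduced with 400 uM NADPH for 5 min at room temperature, then incubated with compound for 15 min. After 400 uM selenite was added, NADPH fluorescence (Ex 340/Em 450 nm) was followed for 8 min.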
Active calls of the source: *; u = inconclusive; x = no result given; [ ] = remark or other dose. Unless noted, calls come from the whole dose curve; as a rule, active = well fitted curve in the direction sought with a large enough effect; inconclusive = small, poorly fitted or top-dose-only effect, or another doubt; inactive = no such curve, though single readings can be large; an effect the other way counts as inactive or inconclusive. Unless noted, % is set by controls: 0 for no effect and ±100 for the full control effect.

SMILES	TrxR1 substrate	Giardia killer	GALK inhibitor	PI4K2A inh	Coupling enz	TrxR1 inh
O=C1OCCN1/N=C\c1ccc([N+](=O)[O-])o1	x	x	x	x	0	x
Cc1cc(C)cc(NC(=O)c2ccc([N+](=O)[O-])o2)c1	-8%[57.1 µM]	-95*	-1%	11	-5	-29%[57.1 µM]
COc1cccc(C2=CC(c3ccc(N(C)C)cc3)n3ncnc3N2)c1 (centres undefined)	x	x	6%	x	-35*	x
Cc1oc2c(c1C(=O)O)C(=O)c1ccccc1C2=O	-3%	u	6%	-14	-29	-1%
CCC(C(=O)O)c1ccc(N2Cc3ccccc3C2=O)cc1 (centres undefined)	x	x	x	-5	x	x
CCc1ccccc1N1CSC2=C(C#N)C(c3cc(OC)c(OC)cc3OC)CC(=O)N2C1 (centres undefined)	1%	22	-1%	-12	-52*	u
Cc1ccc2oc(-c3ccc(C)c(NC(=O)COc4ccc(Cl)cc4)c3)nc2c1	6%	x	x	x	x	15%
O=c1[nH]c2c(s1)C(c1ccco1)C1C3CCC(C3)C1S2 (centres undefined)	-10%	-5	0%	-10	-44*	45µM*
CSc1nc(-c2ccco2)nn1S(=O)(=O)c1ccc(C)cc1	-2%[57.1 µM]	u	-2%	-1	-34*	1%[57.1 µM]
CC(=O)Nc1ccc(-c2nc3ccc(NC(C)=O)cc3o2)cc1	468%	-21	0%	11	1	50µM*
O=C(CN1CCN(c2ccc(Cl)cc2)CC1)c1ccc2c(c1)OCO2	-4%[57.1 µM]	-18	-1%	-2	x	u
O=C(CCl)N1N=C(c2ccco2)CC1c1cccs1 (centres undefined)	0%	-2	0%	-2	0	2µM*
Cn1c2c(c(=O)n(C)c1=O)[C@@]1(C(=O)Nc3ccccc31)C(C#N)=C(N)O2	-2%[57.1 µM]	1	4%	6	-50*	5%[57.1 µM]
CC(C)C[C@H](NC(=O)[C@H](Cc1ccccc1)NC(=O)[C@H](Cc1ccccc1)NC(=O)[C@@H](N)CO)C(=O)N[C@@H](CCCN=C(N)N)C(=O)N[C@@H](CC(N)=O)C(=O)O	x	x	x	x	4	x
Cc1cc(I)ccc1Nc1nc(NCCN2CCOCC2)nc(N2CCOCC2)n1	-15%	x	x	x	x	u
O=C1C2C(C(=O)N1/N=C/c1ccc(N3CCCCC3)o1)C1C=CC2C12CC2 (centres undefined)	-3%	8	-2%	4	-6	25µM*
CCC(=O)Oc1ccc2c(c1)O/C(=C\c1ccco1)C2=O	-7%	8	-3%	-29	6	79µM*
CCOc1ccccc1OCC(=O)NCc1ccco1	7%	23	-2%	-6	0	28µM*
CCNC(=S)Nc1cc(OCC)c(NC(=O)c2ccco2)cc1OCC	-1%	7	-2%	-3	-9	12%
COc1ccc(C(C2C(=O)CC(C)(C)CC2=O)C2C(=O)CC(C)(C)CC2=O)cc1CO	-4%	-26	3%	-7	0	8.9µM*
CC1CCN(CC[S-])CC1.O.O.[Cl][Pt]	-7%	x	x	x	x	1.4µM*
Oc1cccc(/C=N/NC(=S)NCCN2CCOCC2)c1O	-9%	-2	9%	-11	-34*	-9%
CC(=O)Nc1cccc(NC(=S)Nc2cccc(Cl)c2Cl)c1	0%[57.1 µM]	18	-2%	-3	0	32µM*
CN(C)c1ccc(/C=C2\C=Cc3ccccc32)cc1Cl	-9%	x	x	x	x	-13%
O=C(Nc1cccc(Cl)c1)OCC#CCCl	x	x	x	x	-38*	x
SMILES	TrxR1 substrate	Giardia killer	GALK inhibitor	PI4K2A inh	Coupling enz	TrxR1 inh
O=C(O)C(=O)Nc1cccc(-c2nn[nH]n2)c1	x	x	x	-5	x	x
O=C(CSc1nc2ccc(Cl)cc2[nH]1)N1CCN(C(=O)c2ccco2)CC1	6%	-6	0%	-8	-2	16µM*
COc1ccc(N2C(=O)CC(N3CCN(c4ccc(S(C)(=O)=O)cc4)CC3)C2=O)cc1 (centres undefined)	9%	8	1%	4	2	16µM*
COc1ccc(C(C)=O)cc1COC(=O)c1ccc2c(c1)OCO2	15%[57.1 µM]	10	2%	-1	1	u
Cc1cc(-c2ccc(NS(=O)(=O)c3ccccc3)c(C)c2)ccc1NS(=O)(=O)c1ccccc1	-2%[2.29 µM]	-3	x	1	x	39%[57.1 µM]
O=[N+]([O-])c1cccc(S(=O)(=O)N2CCN(c3nc(-c4ccccc4)nc4ccccc34)CC2)c1	-1%	-13	x	x	x	6%
CC(=O)SC[C@@H](C)C(=O)N1CCC[C@H]1C(=O)N[C@@H](Cc1ccccc1)C(=O)O	x	x	x	4	x	x
CCc1oc2ccccc2c1C(=O)CCN1CCCCC1	4%	5	2%	29	-3	0.11µM*
O=C(Nc1cccc(NC(=O)c2ccc(-c3ccc(Br)cc3)o2)c1)c1ccco1	40%	8	-4%	0	1	79µM*
COc1ccc2nc(/N=C/c3c(C)[nH]n(-c4ccc(C)cc4C)c3=O)sc2c1	-8%	16	2%	1	1	1%
Cc1ccc(Sc2ccccc2CN(C)C)c(N)c1	x	x	x	x	-1	x
CCCNc1nc(C#N)nc(Nc2ccccc2)n1	x	x	x	x	0	x
Cc1[nH]c2ccc3ncccc3c2c1C	13%[57.1 µM]	10	2%	0	-39*	-5%[57.1 µM]
CC1(OC(=O)CCc2ccccc2)C(=O)C=C2C=C(c3ccc(C#N)cc3)N(C3CCCC3)C=C2C1=O (centres undefined)	-14%	32	1%	-3	-27	-20%
Cc1ccc(NS(=O)(=O)c2ccccc2)c2c1CC(C)(C)O2	7%[57.1 µM]	-18	2%	1	-46*	11%[57.1 µM]
O=S1(=O)c2ccccc2N(Cc2ccccc2Cl)c2ccccc21	7%[57.1 µM]	x	x	-1	x	29%[57.1 µM]
C=CCNC(=S)Nc1cccc2ccccc12	40%[57.1 µM]	9	0%	-1	-51*	-5%
Cc1ccc2sc(NNC(=O)c3cc(=O)c4ccccc4o3)nc2c1C	-9%	11	0%	3	-47*	4%
Cc1[nH][nH]c(=O)c1C(c1ccc(-c2cccc(Cl)c2)o1)c1c(C)[nH][nH]c1=O	-13%	-1	u	u	-48*	u
CC1(C)OC(C)(C)/C(=C/Nc2ccc(O)cc2)C1=O	-14%	10	0%	-13	-44*	-18%
C=CC(C1=CC(=O)C(OC)=CC1=O)c1ccccc1 (centres undefined)	x	x	x	x	-53*	x
O=C(NCc1ccccc1)C1(C(F)(F)F)C/C(=C/Cc2ccccc2)CCCO1 (centres undefined)	-8%	-10	x	x	2	-11%
COC(=O)C1=C(C)OC(N)=C(C#N)C1c1cccnc1 (centres undefined)	4%	3	-2%	-2	-3	-14%

Screens from PubChem.
